According to the supplement of paper PMC6555819:

Assays:
Test in all cases: PBM binding z-score (relative to random genomic background probes); higher = stronger binding; sequences stand for … in GC…GCGATTGACAGCGTAGAATGAAGG
[1] = test system: RARb homodimer (NR concentration 270 nM)
Summary of the method: (§1)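 Custom Agilent 4×180K protein-binding microarrays carried double-stranded probes, each with a 34-nt variable region. These regions held direct-repeat seeds, single-nucleotide variants, half-site ablations and random human genomic background sequences. Ligand-free nuclear receptor dimers were incubated on the arrays for 1 h, antibodies against each partner (one per run) detected binding, and scanned fluorescence was regression-normalized. Binding z-scores take the random background probes as reference.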

[2] = test system: RARg:RXRa (NR concentration 270 nM, RXRa partner concentration 90 nM)
Summary of the method: as §1

[3] = test system: RARg homodimer (NR concentration 270 nM)
Summary of the method: as §1

[4] = test system: RXRa DBDmut IVT, anti-RXR (DBD mutation: RXRa K156A/R161A, NR concentration 90 nM)
Summary of the method: as §1

[5] = test system: RXRa homodimer (NR concentration 180 nM)
Summary of the method: as §1

[6] = test system: THRa:RXRa (NR concentration 90 nM, RXRa partner concentration 90 nM)
Summary of the method: as §1

[7] = test system: THRa homodimer (NR concentration 90 nM)
Summary of the method: as §1

[8] = test system: VDR homodimer (NR concentration 270 nM)
Summary of the method: as §1

Row | Sequence | PBM binding z-score [1] | PBM binding z-score [2] | PBM binding z-score [3] | PBM binding z-score [4] | PBM binding z-score [5] | PBM binding z-score [6] | PBM binding z-score [7] | PBM binding z-score [8]
1 | TTTACAGGGTCAAAGGCCAGAGTACGAATGTCGA | 3.46 | 5.91 | 5.11 | 3.13 | 6.94 | 3.63 | 0.893 | 2.97
2 | GCTTGTAGATCAAAGTTAAGAAAGACTAAGCTAA | -0.8 | -0.501 | -0.292 | -0.0516 | -0.495 | -0.445 | -1.4 | -0.623
3 | CCTTACGGGTCACTGACAGGGTATAGCATTTGGA | 2.82 | 5.05 | 4.61 | 1.26 | 4.55 | 2.32 | -0.0972 | 0.873
4 | ACTATTAGTTGAGCCGAGGGCAACCGATAGGTTG | 1.35 | 0.604 | 0.752 | 0.39 | 0.52 | 2.57 | 0.523 | 0.692
5 | AGAATGAGGTTATTAAGATCAGGGACTTGCGGTC | 0.973 | 1.12 | 0.814 | 1.92 | 1.82 | 2.09 | 0.617 | 1.36
6 | GCATGTAGGTAATACAAGGTGAAAGTCCGATTGT | 0.748 | 0.359 | 0.236 | -0.332 | 0.495 | 3.96 | 0.81 | -0.301
7 | CCGACTGGGGGATAAGGTTACCATAAGCCAGCCC | 1.05 | 1.12 | 0.756 | -0.00884 | 1.21 | 2.51 | 2.11 | 0.491
8 | ATCTCTAGGTAACCAAGTTCAGGGAATGCCGAAC | 1.55 | 0.828 | 0.852 | 0.481 | 0.745 | 1.69 | 0.87 | 2.84
9 | TAGCCTAGGTAATGCGGGCCAGTATAGTGTCGGC | -0.521 | -0.6 | -0.559 | -1.3 | -0.499 | -0.418 | -0.74 | -0.784
10 | ATCGAAAGGTCTTGAGGTGAGTATACAGAAAGGC | 1.41 | 1.77 | 1.87 | -0.483 | 1.48 | 2.34 | 1.21 | -0.0653
11 | ATCTCTAGGTAAAATTTCAGTGAATCCCGAGGAT | -0.0962 | 0.558 | 0.537 | 0.113 | 0.367 | 0.328 | 0.331 | -0.51
12 | ACTAGTTGGACAGCTGAGGTCACACACAATTCGG | 4.06 | 3.66 | 3.43 | 1.09 | 3.85 | 4.57 | 4.93 | 2.99
13 | TGAATGAGGTTATAAGATCATGGAACGTTGCAAA | 0.204 | 1.76 | 0.935 | 0.832 | 2.42 | 1.71 | 0.0513 | 0.42
14 | GCTATTAGTTGAAAGGGGAACCGAATGATTCTCG | -0.167 | 0.105 | 0.00369 | 0.78 | 0.144 | 0.00231 | -0.215 | -0.125
15 | CCAGACAGGTGAAAGGTAGCTCAGTCTGGTACGC | 0.293 | 0.352 | 0.242 | -0.0776 | 1.07 | 0.0213 | -0.421 | 0.118
16 | CGTCCAAGGTCAAGGTCAGTGATAGAGACTCGAA | 5.36 | 6.7 | 7.67 | 3.76 | 6.55 | 4.48 | 3.93 | 3.53
17 | ACTAGCAGGCGAAGGGTCACTCAAGATTAGTCCG | 3.34 | 3.45 | 3.42 | 0.405 | 3.49 | 2.32 | -0.224 | 0.989
18 | TCTAGTTGGTCACGGAAGTCACACACGACGGGTA | 1.41 | 1.36 | 1.54 | 0.587 | 1.21 | 0.441 | 0.354 | 0.0407
19 | ACTAGTTGGTCATCTGAGGTCACACACAATTCGG | 4.29 | 4.22 | 4.23 | 1.93 | 4.26 | 5.17 | 5.44 | 4.23
20 | CTCGAAAGGTCTGTTGAGGTGAGTATACGGATAA | 0.88 | 0.827 | 1.16 | -0.237 | 0.536 | 4.3 | 1.12 | -0.104
21 | GATACAGGGTCAGGTAGAGGCCAGAGTATGGAAA | 3.48 | 6.43 | 4.46 | 0.77 | 4.13 | 3.18 | 0.846 | 1.25
22 | CCTAGTTCGTCAAGGTCACACACGCTATAGGTAC | 4.36 | 4.84 | 4.77 | 4.16 | 4.74 | 4.39 | 4.47 | 6.91
23 | CAAACTAGGTCAAAGGTCAAAGTCGAGCCAACCA | 4.96 | 8.83 | 7.42 | 2.87 | 10.2 | 4.74 | 1.83 | 3.41
24 | CAAACTAGGTCAAGAGGTCAAATTCCGCTTCCCG | 5.63 | 8.27 | 7.69 | 2.86 | 8.31 | 4.58 | 2.73 | 4.49
25 | CGAACGAGGGCATGAGTTGAGAGCAAATGCCGAT | 0.724 | 1.46 | 1.56 | 1.8 | 1.02 | 1.25 | -0.339 | 1.26
26 | AATACAGGGTCATCGTAGGCCAGGGTACGCACAG | 3.72 | 5.54 | 5.21 | 3.32 | 6.38 | 4.57 | 1.69 | 3.9
27 | TCGAGTTGGTCACGGAGGTCACACACGACGGGTA | 4.47 | 4.77 | 4.81 | 1.32 | 4.92 | 3.77 | 2.24 | 3.52
28 | CCAGACAGGTGAATGGTAACTCAGTCTGGTACGC | -0.113 | 0.0397 | 0.189 | -0.0115 | 0.0786 | -0.333 | -0.556 | -0.492
29 | TCTCGGAGGACACGAAGCTCAGAGCTTTCCAGAG | 0.381 | 0.265 | 0.869 | 0.583 | -0.175 | 1.23 | 0.177 | -0.5
